Screening results (PubChem)
Rows were chosen to be rich in hits. Some 4.1% of all compounds tested hit in one or more screens of this group.
hgDAF12 agonist – H. glycines DAF-12 receptor agonists, primary screen, cell-based, luminescence, HEK293, GAL4 fusion, UAS-luciferase; HEK293 GAL4-hgDAF12 UAS-luciferase reporter, agonist luminescence; normalized to butyrate control; AID 687014, 2013; Nuclear hormone receptor DAF-12 (Heterodera glycines), GAL4 fusion; 1.8% of 370,000 active; activation, % at 6.8 µM;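 active = activation above a cutoff set at the mean of all screened compounds plus 3 SD, cut at about 10% in these data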;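 also: 0% = DMSO wells and 100% = sodium butyrate wells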
DAX1 inh-1 – DAX1 (NR0B1) inhibitors, primary screen, cell-based, HEK293, Gal4-DAX1, luciferase luminescence | HEK293 Gal4-DAX1 luciferase reporter | 0.99% of 340,000 active | inhibition, % at 6.75 µM;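 active = inhibition above the mean over all tested compounds plus 3 SD, cut at about 4.2% in these data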;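 also: 0% = DAX1-transfected cells with DMSO and 100% = empty-vector control cells with DMSO; inhibition shows as a rise in luminescence from relieved DAX1 repression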
Target sequence (P51843 207-470 limits assumed): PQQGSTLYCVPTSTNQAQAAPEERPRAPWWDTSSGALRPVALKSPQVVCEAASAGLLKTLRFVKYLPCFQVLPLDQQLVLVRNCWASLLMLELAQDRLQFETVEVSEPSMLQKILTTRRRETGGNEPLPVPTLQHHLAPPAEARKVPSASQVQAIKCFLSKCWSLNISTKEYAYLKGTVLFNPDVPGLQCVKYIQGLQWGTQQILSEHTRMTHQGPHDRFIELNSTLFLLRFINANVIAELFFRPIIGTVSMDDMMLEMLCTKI
hcDAF-12 act – H. contortus DAF-12 nuclear receptor activators, primary screen, cell-based, luminescence, HEK293, lit1-tk-luc reporter; activation, % at 6.8 µM; HEK293 hcDAF-12 lit1-tk-luc reporter; 0% DMSO, 100% Δ7-dafachronic acid; 1.4% of 370,000 active;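 active = activation above the mean of all tested compounds plus 3 SD, cut at about 5.5% in these data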;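 also: 100% = response to 3 µM Δ7-dafachronic acid high control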
ssDAF12 agonist – S. stercoralis DAF-12 nuclear receptor activators, primary screen, cell-based, luminescence, HEK293, GRIP1 co-expression, lit1-tk-luc | Nuclear hormone receptor DAF-12 (Strongyloides stercoralis) | HEK293 ssDAF-12/GRIP1 lit1-tk-luc reporter; % of 3 µM dafachronic acid response | activation, % at 6.8 µM | 1% of 370,000 active;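 active = activation above the mean over all tested compounds plus 3 SD, cut at about 0.9% in these data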;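 also: 0% = DMSO-only wells and 100% = 3 µM delta7-dafachronic acid wells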
DAX1 inh-2 – DAX1 (NR0B1) inhibitors on StAR promoter, primary screen, cell-based, luminescence, SF-1 (NR5A1), full-length DAX-1 | HEK293T StAR-luciferase reporter, SF-1/DAX-1 repression relief | inhibition, % at 6.8 µM | 1.1% of 370,000 active | AID 652010, 2013;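 active = inhibition above the mean over all tested compounds plus 3 SD, cut at about 3.6% in these data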;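 also: 0% = DAX-1 cells with DMSO and 100% = cells lacking DAX-1 with DMSO; higher inhibition means more luminescence from relief of DAX-1 repression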
LXR ag – LXR agonists, Gal4 luciferase reporter, confirmation, counter-screen for hcDAF-12 agonist project, cell-based, luminescence, HEK293, H. contortus campaign; shares compounds with hcDAF-12 act; HEK293 Gal4-LXR tk-luc reporter, 24 h; normalized: DMSO 0%, positive control 100%; activation, % at 6.8 µM; 3,400 tested, under 10 active; AID 743027, 2013;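 active = mean percent activation of the reporter above a cutoff set as the average over tested compounds plus their standard deviation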
Target sequence (P55055 whole entry, looked up, the tested form may be a part): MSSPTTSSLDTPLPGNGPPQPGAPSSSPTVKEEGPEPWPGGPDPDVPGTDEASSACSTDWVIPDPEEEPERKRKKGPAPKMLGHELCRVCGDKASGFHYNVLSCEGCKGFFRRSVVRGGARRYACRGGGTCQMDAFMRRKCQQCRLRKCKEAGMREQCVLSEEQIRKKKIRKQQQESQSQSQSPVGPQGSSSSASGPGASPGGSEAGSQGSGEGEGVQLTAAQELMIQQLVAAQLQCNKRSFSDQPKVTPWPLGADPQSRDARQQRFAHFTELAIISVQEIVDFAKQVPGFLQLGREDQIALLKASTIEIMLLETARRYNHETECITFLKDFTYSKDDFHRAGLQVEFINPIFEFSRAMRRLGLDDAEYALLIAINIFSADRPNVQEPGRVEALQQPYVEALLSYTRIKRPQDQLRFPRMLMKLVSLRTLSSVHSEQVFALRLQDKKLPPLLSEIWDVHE
hcDAF12 conf – H. contortus DAF-12 receptor agonists, confirmation, cell-based, luminescence, HEK293, lit1-tk-luc, triplicate; 61% of 3,400 active; activation, % at 6.8 µM; HEK293 hcDAF-12 lit1-tk-luc reporter; % of Δ7-dafachronic acid response; shares compounds with hcDAF-12 act;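 active = mean activation across triplicate tests above the threshold derived from the earlier primary screen, cut at about 5.5% in these data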;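 also: 0% = DMSO only wells and 100% = 3 µM Δ7-dafachronic acid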
* = called active by the depositor; / = no result shown.

SMILES | hgDAF12 agonist | DAX1 inh-1 | hcDAF-12 act | ssDAF12 agonist | DAX1 inh-2 | LXR ag | hcDAF12 conf
Cn1c(CC(=O)Nc2ccccc2)nnc1SCC(=O)NC1=NCCS1 | 1.1 | -0.3 | 7.6* | -0.7 | 0.2 | -0.4 | -1.2
C#CCN(Cc1ccco1)C(=O)c1nnc2c3ccccc3n(S(=O)(=O)c3ccccc3)c2n1 | -1.1 | / | 1.7 | -0.8 | -0.1 | / | /
Cc1cc(C)cc(NC(=O)N2CCc3ccccc3C2)c1 | 4.7 | 0.8 | 1.3 | -0.2 | 2.3 | / | /
COc1ccc(CCNC(=O)c2cc(-c3ccncc3)nc3c(Cl)cccc23)cc1OC | 1.1 | 2.0 | 0.8 | -1.8 | 0.1 | / | /
Cc1nn(-c2ccc(Cl)c(Cl)c2)c(=O)c2ccccc12 | 5.3 | 0.3 | 3.6 | -0.1 | 0.5 | / | /
CCCS(=O)(=O)Nc1c(C(=O)OC)[nH]c2ccccc12 | 1.1 | -1.0 | 10.4* | -0.8 | 0.2 | 0.1 | 3.7
CN(C)c1ccc(C(=O)Nc2nc3c(s2)CCCC3)cc1 | 11.5* | -2.1 | 7.7* | -0.7 | 3.8* | 2.0 | 8.4*
CCOC(=O)c1[nH]c2ccc(Br)cc2c1NC(=O)CNC | 1.8 | 0.9 | 9.9* | 0.1 | -0.1 | -0.1 | 4.9
CCCN(C(=O)C1CCCN(c2ncnc3c2nc2n3CCCCC2)C1)c1ccccc1C (configuration not stated) | -3.7 | / | -2.8 | -1.4 | -2.2 | / | /
CC(C)c1ccc(/C=N/NC(=O)c2ccccn2)cc1 | 9.7 | -0.8 | 8.3* | 1.0* | 3.2 | 1.5 | 10.2*
CCOC(=O)[C@@]12CCCC3=C1N(CCC3)C(=O)[C@H]2CC(=O)N1CCSCC1 | -1.3 | / | -3.0 | -1.7 | 0.3 | / | /
CSc1ccccc1C(=O)N1CCc2ccccc2C1 | -0.6 | 0.5 | 2.7 | -1.0 | -0.1 | / | /
CCOC(=O)c1cnc(SCc2ccc(C)cc2)nc1N | 6.7 | 0.6 | 1.2 | -0.4 | 1.4 | / | /
CCOC(=O)Cn1nc(-c2ccc(C)cc2)c2ccccc2c1=O | -4.9 | -0.5 | -1.6 | -1.6 | 1.4 | / | /
COc1ccc(NC(=O)Nc2ccc(C)cc2OC(F)F)cc1OC | -2.6 | -0.1 | -0.5 | -0.9 | -0.9 | / | /
Nc1nc2ncccc2cc1C(=O)NC1CC1 | 5.5 | / | 0.6 | 0.4 | 1.1 | / | /
COc1cccc(NC(=O)c2cc3ccccc3o/c2=N\O)c1 | 12.3* | -3.5 | 7.5* | 1.1* | 1.8 | 1.8 | 10.7*
COc1ccc(C(=O)c2sc(Nc3ccc(NC(C)=O)cc3)nc2C)cc1 | -2.2 | -2.1 | -2.8 | -1.8 | -0.3 | / | /
O=C(COc1ccccc1)NNc1nc2c(F)cccc2s1 | -3.5 | 3.0 | 3.0 | -0.3 | 0.0 | / | /
O=C(c1ccc(CNc2c(NC3CCCCC3)c(=O)c2=O)cc1)N1CCc2ccccc21 | 7.6 | 1.3 | 7.4* | 1.1* | 0.1 | -0.3 | 1.3
COc1ccc(C(=O)C[n+]2ccc3ccccc3c2C)cc1 | 8.9 | 8.6* | 12.6* | 1.8* | 1.0 | 1.2 | 14.2*
O=C(COc1ccccc1Cl)Nc1ccc(Cl)cn1 | 15.2* | 1.6 | 9.0* | 1.4* | 2.6 | 1.4 | 10.8*
CC(C)c1ccc(NC(=O)c2sccc2-n2cccc2)cc1 | 12.0* | -0.3 | 11.4* | -0.2 | 1.1 | 0.3 | 8.9*
CC1CCCN(S(=O)(=O)c2ccc(NC(=O)C3CCN(C(=O)C(C)(C)C)CC3)cc2)C1 (configuration not stated) | -3.3 | -0.9 | -1.6 | -1.2 | -0.9 | / | /
Cc1ccc(S(=O)(=O)N2C[C@H]3C(=O)C[C@@H]4C(=O)N(c5ccccc5)C(=O)[C@@H]4[C@@H]3C[C@H]2c2cccs2)cc1 | 0.9 | / | 0.9 | -1.2 | 0.0 | / | /
SMILES | hgDAF12 agonist | DAX1 inh-1 | hcDAF-12 act | ssDAF12 agonist | DAX1 inh-2 | LXR ag | hcDAF12 conf
COc1ccc(-c2nc3ccccc3c(=O)[nH]2)cc1 | 12.8* | 2.0 | 7.4* | 0.4 | 2.6 | 1.1 | 8.4*
Cc1ccc(NC(=O)c2cc(C(=O)Nc3ccc(C)cc3)n(C)n2)cc1 | 1.6 | 2.9 | 3.4 | -1.2 | -0.2 | / | /
Fc1ccc(-c2n[nH]c(=S)n2N=Cc2cccc(OCc3ccccc3)c2)cc1 | 2.5 | / | -1.9 | -1.5 | -0.2 | / | /
Cc1nc2sc(C(=O)Nc3ccccc3)c(N)c2c(C)c1[N+](=O)[O-] | 10.0 | 6.9* | 8.1* | 1.6* | 4.0* | 0.9 | 9.4*
CNC[C@@H]1OCc2cnnn2CCCC(=O)N([C@H](C)CO)C[C@H]1C | 4.3 | -0.2 | 0.0 | -0.8 | -1.1 | / | /
CCn1nc(C(=O)OCC(=O)NCC(C)C)c2ccccc2c1=O | 3.1 | 0.4 | -0.7 | -1.8 | 1.1 | / | /
Cc1csc(-c2coc3cc(O)cc(C)c3c2=O)n1 | 9.5 | 2.7 | 12.7* | 1.6* | 0.8 | 0.7 | 10.7*
O=C(NC1CC1)c1cc(-c2ccccn2)nc2ccccc12 | 0.6 | 0.1 | 0.7 | -0.9 | -0.2 | / | /
CCOC(=O)c1[nH]c2ccccc2c1NC(=S)Nc1ccccc1C | 6.1 | 1.9 | 10.1* | 1.1* | 2.9 | -0.1 | 6.6*
COc1ccccc1C(=O)CC(=O)c1ccccc1 | 10.9* | 1.6 | 6.7* | 1.5* | 1.0 | 0.8 | 10.9*
COc1ccc(-c2nc(NCCCN(C)C)c3ccccc3n2)cc1 | 9.2 | 6.7* | 10.0* | 0.3 | 1.9 | 0.1 | 9.3*
O=C(NCc1ccccc1)c1ccc(Cl)c(NC2=NC3CS(=O)(=O)CC3S2)c1 (configuration not stated) | 6.7 | 1.6 | 0.5 | -0.5 | 1.1 | / | /
CCN(C(=O)COC(=O)c1ccc(Sc2ncn[nH]2)c([N+](=O)[O-])c1)c1ccccc1 | -3.9 | / | 0.1 | -0.4 | 0.0 | / | /
COc1ccc(C(=O)Nc2cccc(NC(C)=O)c2)cc1 | 3.3 | / | 0.1 | 0.1 | 1.1 | / | /
